Laboratory results from PubChem BioAssay (NCI).
The panel holds about 79,000 compounds, 15% with a hit somewhere; the sample as a whole holds those more often. Unmarked numbers belong to inactive results. Active and inactive are the calls of the source. Rule as the data show it: active = growth inhibition above about 70%; inactive = the rest.

Key:
[1] = NCI Yeast Anticancer Drug Screen. Data for the rad50 strain (AID 155);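 also: 0% = growth of vehicle-only cultures of the same strain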; settings: S. cerevisiae rad50 strain growth inhibition, active compounds read high
How it was run: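 Growth of the mutant yeast was measured after compound exposure and referenced to vehicle-treated cultures.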

[2] = NCI Yeast Anticancer Drug Screen. Data for the mec2-1 strain (AID 157); settings: S. cerevisiae mec2-1 strain, active compounds read high
How it was run: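 mec2-1 yeast strain, carrying an alteration in DNA damage repair or cell cycle control, was exposed to compounds; growth inhibition was measured relative to vehicle-treated controls.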

[3] = NCI Yeast Anticancer Drug Screen. Data for the sgs1 mgt1 strain (AID 161);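 also: 0% = growth of cultures given vehicle only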; settings: S. cerevisiae sgs1 mgt1 strain, active compounds read high
How it was run: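 Percent growth inhibition was derived by comparing compound-exposed mutant yeast with vehicle-exposed cultures. The strain carries alterations in DNA damage repair.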

[4] = NCI Yeast Anticancer Drug Screen. Data for the cln2 rad14 strain (AID 165);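 also: 0% = growth equal to vehicle treated cultures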; settings: S. cerevisiae cln2 rad14 strain, active compounds read high
How it was run: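 Yeast carrying cln2 and rad14 alterations (cell cycle control and DNA damage repair) were exposed to compounds. Growth inhibition was measured against vehicle-treated controls.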

[5] = NCI Yeast Anticancer Drug Screen. Data for the bub3 strain (AID 167); settings: S. cerevisiae bub3 mutant strain, active compounds read high
How it was run: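 Whole-cell yeast assay. The mutant strain was incubated with compounds, and growth inhibition was determined by comparison with vehicle-treated cells.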

[6] = NCI Yeast Anticancer Drug Screen. Data for the mlh1 rad18 strain (AID 175); settings: S. cerevisiae mlh1 rad18 strain growth inhibition, active compounds read high
How it was run: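 Growth inhibition of the yeast strain was measured after compound exposure and expressed relative to vehicle-treated controls. The strain carries defined defects in DNA damage repair.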

[7] = at 5.0 µM (retest, dose inferred, filed as 0.5)
[8] = at 50.0 µM (retest, dose inferred, filed as 5.0)

Compound | growth inhibition [1, 7] | growth inhibition [1, 8] | growth inhibition ([1]; at 50.0 µM) | growth inhibition [2, 7] | growth inhibition [2, 8] | growth inhibition ([2]; at 50.0 µM) | growth inhibition [3, 7] | growth inhibition [3, 8] | growth inhibition ([3]; at 50.0 µM) | growth inhibition [4, 7] | growth inhibition [4, 8] | growth inhibition ([4]; at 50.0 µM) | growth inhibition [5, 7] | growth inhibition [5, 8] | growth inhibition ([5]; at 50.0 µM) | growth inhibition [6, 7] | growth inhibition [6, 8] | growth inhibition ([6]; at 50.0 µM)
CC(=O)Oc1ccc2c(c1)CCC1C2CCC2(C)C1CCC21CO1 (configuration not stated) | -4% | 60% | 89.7% (active) | -6% | 18% | 28.6% | -3% | 54% | 73.4% (active) | 1% | 11% | 52.2% | 3% | 44% | 83% (active) | -6% | 29% | 66.7%
CCN(CC)c1c(C(=O)/C=C/c2ccc(F)cc2)c(-c2ccccc2)nn(C)c1=O | 29% | 29% | 87.9% (active) | 2% | 2% | 90.6% (active) | 12% | 12% | 70.5% (active) | 16% | 16% | 90.3% (active) | -3% | -3% | 90.3% (active) | 1% | 1% | 86.2% (active)
CCOC(=O)c1cc(Cc2ccccc2)c(=O)n(C)c1-c1ccccc1 | 4% | 75% (active) | 72% (active) | -3% | 83% (active) | 3.1% | 0% | 85% (active) | 93% (active) | 7% | 46% | -5.4% | 5% | 84% (active) | 85.3% (active) | 2% | 86% (active) | 50.1%
NS(=O)(=O)c1ccc(-n2cccc2)cc1 | 0% | -4% | 10.6% | -2% | -3% | -11.3% | -1% | -3% | -1.6% | 1% | -1% | 56.6% | -6% | -7% | 23.5% | -2% | -3% | 7.7%
CC1CC(c2ccccc2)(c2ccccc2)C(=O)C(C)N1C (configuration not stated) | -1% | 22% | 13.6% | -2% | -5% | 29.9% | 0% | -19% | 14.2% | -1% | -2% | 28% | -4% | 10% | 72% (active) | -3% | 7% | 25.9%
Cc1ccc(Cl)cc1NC(=O)N(C)CCOC(=O)Nc1cccc(Cl)c1 | 32% | 95% (active) | 88.7% (active) | 31% | 97% (active) | 91% (active) | 41% | 97% (active) | 92.9% (active) | 22% | 97% (active) | 90% (active) | 23% | 94% (active) | 92.3% (active) | 41% | 98% (active) | 90.5% (active)
Cc1cnc2c(c1C)C(=O)c1ccccc1C2=O | 27% | 92% (active) | 64.4% | 26% | 88% (active) | 50.2% | 27% | 81% (active) | 87% (active) | 27% | 75% (active) | 83.1% (active) | 32% | 91% (active) | 84.1% (active) | 26% | 92% (active) | 89.3% (active)
CCOc1cnn(-c2ccccc2)c(=O)c1SCc1ccc(Cl)c(Cl)c1 | -4% | 27% | 37.5% | -3% | 56% | 8.95% | 2% | 73% (active) | 65.8% | -11% | 44% | 53.1% | 4% | 82% (active) | 40.3% | -4% | 56% | 32.4%
C=C(Br)CN1CCC2(c3ccccc3)C(O)C([Se]c3ccccc3)CCC12 (configuration not stated) | 85% (active) | 85% (active) | 83.1% (active) | 78% (active) | 78% (active) | 84% (active) | 81% (active) | 81% (active) | 78% (active) | 80% (active) | 80% (active) | 83.3% (active) | 84% (active) | 84% (active) | 84.8% (active) | 89% (active) | 89% (active) | 82.8% (active)
Cc1cccc(C)c1NC(=O)CSC(N)=O | 4% | 22% | 72.2% (active) | -1% | 24% | 65% | 0% | 22% | 87.2% (active) | 5% | -1% | 56.1% | 4% | 42% | 75.5% (active) | 7% | 26% | 73.2% (active)
O=Cc1c(Cn2ccnc2)c2cc([N+](=O)[O-])ccc2n1Cc1ccccc1 | 5% | 49% | 62.5% | 4% | 39% | 13.7% | 6% | 48% | 57.2% | -2% | -17% | 22.9% | -3% | -1% | 3.8% | 8% | 64% | 68.5%
O=C(c1ccc(F)cc1)c1ccc(Cl)cc1Cl | 96% (active) | 98% (active) | 97% (active) | 100% (active) | 99% (active) | 98.7% (active) | 100% (active) | 99% (active) | 93.5% (active) | 99% (active) | 100% (active) | 98.2% (active) | 99% (active) | 100% (active) | 98.9% (active) | 99% (active) | 99% (active) | 99.2% (active)
O=C([O-])C[n+]1c(/C=C/c2ccccc2)ccc2ccccc21 | -2% | 69% | 37.1% | -3% | 87% (active) | 5.35% | -6% | 92% (active) | 28.9% | -3% | 85% (active) | 13.9% | 2% | 84% (active) | 6.8% | 0% | 94% (active) | 32.3%
c1ccc(-c2c[nH]c(-c3ccccc3)c2-c2ccccc2)cc1 | 1% | 90% (active) | 95.2% (active) | -13% | 93% (active) | 95.1% (active) | -15% | 94% (active) | 93.3% (active) | -4% | 80% (active) | 95% (active) | 7% | 92% (active) | 83.4% (active) | 18% | 94% (active) | 96.8% (active)
CCCCCCCCS(=O)(=O)Nc1ccccc1 | 11% | 98% (active) | 99.3% (active) | 0% | 99% (active) | 99.2% (active) | 6% | 99% (active) | 99.3% (active) | 4% | 99% (active) | 99.4% (active) | 4% | 99% (active) | 99.1% (active) | -5% | 61% | 99.1% (active)
CC(=O)N1CC(C)CC2OC3(CCC4C5CCC6CC(O)CCC6(C)C5C(=O)C4C3C)C(C)C21 (configuration not stated) | 10% | 98% (active) | 91.6% (active) | 1% | 98% (active) | 93.7% (active) | 19% | 97% (active) | 92.6% (active) | 26% | 98% (active) | 92.5% (active) | 14% | 98% (active) | 92.2% (active) | -20% | 98% (active) | 91.8% (active)
Cc1c2cnccc2c(C)c2c1c1ccccc1n2CCCN | 22% | 73% (active) | 91.7% (active) | 14% | 33% | 67.6% | 5% | 50% | 77.3% (active) | 17% | 32% | 72.3% (active) | 29% | 35% | 84.6% (active) | 16% | 58% | 82.1% (active)
OCC(O)C(O)C(O)/C=N\Nc1ccccc1 (configuration not stated) | 9% | 19% | 49.6% | -3% | -6% | 44.4% | -5% | 15% | 39.5% | -3% | -7% | 43% | 1% | 31% | 51.5% | 16% | 42% | 18.1%
CCCCN1C(=O)C[C@H]2[C@@H]3CCc4cc(OCCN5CCCC5)ccc4[C@H]3CC[C@]2(C)C1=O | 36% | 75% (active) | 56.9% | 30% | 53% | 55.4% | 66% | 90% (active) | 71.5% (active) | 33% | 70% (active) | 73.1% (active) | 57% | 72% (active) | 78.6% (active) | 68% | 78% (active) | 63.6%
